Screening results deposited in PubChem by National Center for Advancing Translational Sciences (NCATS).
Most compounds without a hit are left out; they make up all but 0.26% or so of the library.
PTAP TSG101 blk – blocks PTAP/TSG101 interaction to inhibit HIV-1 budding | AID 493005 | 340,000 tested, under 10 active | Potency, µM (series often up to 115 µM), most hits filed as inhibitors | Q99816 | Fluorescence polarization, FITC-PTAP peptide / Tsg101 binding; active = well fitted inhibition curve with a large enough effect in the main read-out, with a control signal flat, not every such curve was filed as active; inconclusive = small, poorly fitted or top-dose-only effect, or effect the other way, or a change in a side signal; inactive = no such curve, though single readings can be large or run the other way
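Tsg101 binding domain (10 uM final) was mixed with compound and a FITC-labeled PTAP peptide (50 nM final) in HEPES pH 7.5 buffer with NaCl, Tween 20, EDTA and TCEP; fluorescence polarization was read after 20 min at r.t.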
MBNL1-CUG inh – MBNL1-poly(CUG) RNA binding inhibition; TR-FRET MBNL1-His/biotin-(CUG)12 binding, 665/545 ratio; 280,000 compounds, 0.036% hits; AID 2675; Potency, µM (highest dose often 57.5 µM), most hits filed as inhibitors; Q9NR56; active = well fitted inhibition curve with a large enough effect in the signal ratio, with a control signal flat, not every such curve was filed as active; inconclusive = small, poorly fitted or top-dose-only effect, or effect the other way, or a change in a side signal; inactive = no such curve, though single readings can be large or run the other way; the % refers to the signal ratio
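TR-FRET between His-tagged MBNL1 and biotin-(CUG)12 RNA, detected with Tb anti-His antibody (0.055 ng/ul) and streptavidin-XL665 (5 nM), 60 min at room temperature. Compounds titrated 92 nM to 58 uM; 665/545 nm ratio normalized to buffer and complex controls.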
TCR activator – activates T cell receptor signaling; Potency, µM (highest dose often 9.22 µM), actives largely listed as activators; 330,000 tested, under 10 active; primary human leukocytes, anti-CD3, IL-2 HTRF, 48 h
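48 hr co-incubation of compounds, a-CD3 beads and primary human leukocytes; IL-2 quantified homogeneously by HTRF with anti-IL-2 K and d2 conjugates.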
CBFb RUNX1 block – CBF-beta/RUNX1 interaction disruption | Q01196+Q13951 | AlphaScreen CBFb-His/RUNX1-biotin binding, biochemical | Potency, µM (series often up to 59.8 µM), hits mostly inhibitors | 230,000 tested, under 10 active
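Read-out: AlphaScreen. Format: His-CBF-beta with biotinylated RUNX1 (30 nM each) preincubated 20 min, compound 15 min, Ni-chelate plus streptavidin beads 90 min; room temperature throughout.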
TSHR antag – human thyrotropin receptor antagonism; P16473; 330,000 compounds, 0.2% hits; activity change, negative = inhibition, % at 11.5 µM; TSHR-expressing cells, TSH-stimulated cAMP HTRF, 2 h; hits give low values;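 active = activity change below a set negative limit, meaning inhibition stronger than a set level, cut at about -70% in these data; inconclusive = activity change between two set negative limits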
Target sequence (P16473 whole entry, looked up): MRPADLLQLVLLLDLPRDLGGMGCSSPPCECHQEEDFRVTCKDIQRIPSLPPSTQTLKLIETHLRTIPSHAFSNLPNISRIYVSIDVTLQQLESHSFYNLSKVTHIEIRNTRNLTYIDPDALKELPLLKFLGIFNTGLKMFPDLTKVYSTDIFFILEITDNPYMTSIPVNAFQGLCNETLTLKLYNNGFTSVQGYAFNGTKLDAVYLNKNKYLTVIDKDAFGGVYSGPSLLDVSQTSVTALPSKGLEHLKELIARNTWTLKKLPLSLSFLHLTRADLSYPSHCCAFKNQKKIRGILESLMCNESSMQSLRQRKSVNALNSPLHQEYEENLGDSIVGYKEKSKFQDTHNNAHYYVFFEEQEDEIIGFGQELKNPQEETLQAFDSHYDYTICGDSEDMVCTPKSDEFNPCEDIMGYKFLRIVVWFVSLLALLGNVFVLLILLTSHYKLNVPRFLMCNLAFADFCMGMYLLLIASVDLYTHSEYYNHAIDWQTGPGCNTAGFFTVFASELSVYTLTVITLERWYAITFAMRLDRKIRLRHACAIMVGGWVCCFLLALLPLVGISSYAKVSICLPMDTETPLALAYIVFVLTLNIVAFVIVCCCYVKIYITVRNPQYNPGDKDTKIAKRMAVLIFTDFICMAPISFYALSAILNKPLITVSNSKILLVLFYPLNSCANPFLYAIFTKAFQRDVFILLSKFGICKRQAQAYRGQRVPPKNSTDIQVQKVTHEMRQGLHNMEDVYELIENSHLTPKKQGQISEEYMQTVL
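TSHR-expressing cells, 200/well, pre-treated with compound, then stimulated with EC80 TSH (4nM final) for 2 hours at 37 deg C. cAMP measured by competitive HTRF: anti-cAMP cryptate antibody in lysis buffer plus cAMP-d2, read after 30 minutes at room temperature.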
Integrin act MD – integrin-mediated muscular dystrophy alleviation activation; AID 624291; 350,000 compounds, 0.064% hits; Potency, µM (series often up to 38.3 µM), usual class: activators; alpha7betagal myoblasts, beta-gal FDG fluorescence, 48 h; also: nearly all actives have a fitted effect of over 60% in size
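Alpha7betagal+/- myoblasts (passage 13) were plated 16-24 hr, then exposed to compounds (1:260 dilution of DMSO stock) for 48 hours at 37C. After MPER lysis, β-galactosidase reporter activity was read as FDG fluorescence (ex 480/em 540) after 30 minutes.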
A number is an active result; . = inactive; ? = inconclusive; / = no result given; [ ] = dose if it differs, or a comment. Unless noted, calls follow the shape of the dose curve; as a rule, active = well fitted curve in the direction sought with a large enough effect; inconclusive = small, poorly fitted or top-dose-only effect, or another doubt; inactive = no such curve, though single readings can be large; an effect the other way counts as inactive or inconclusive.

SMILES	PTAP TSG101 blk	MBNL1-CUG inh	TCR activator	CBFb RUNX1 block	TSHR antag	Integrin act MD
CCNS(=O)(=O)c1ccc(C)cc1	/	/	/	.	/	/
C/C(CCC(=O)OC[C@@H]1O[C@H](C#Cc2ccccc2)C=C[C@@H]1Oc1ccc(C)cc1)=N/O[C@@H](C)CN1CCCc2nc(C)c(C)cc21	/	/	/	.[13.1 µM]	/	/
CCOc1ccc(Nc2cc(C)nc3ccc(C)cc23)cc1	.	/	.	/	/	?
C=CCC1C=CC(Oc2ccc(OC)cc2)C(CO)O1 (stereo unspecified)	/	/	/	.[13.1 µM]	/	/
N#CCCn1cnc2c1NC=NC2Cl (stereo unspecified)	/	/	/	.	/	/
CC(=O)NC(c1ccco1)c1cc(Br)c2cccnc2c1O (stereo unspecified)	/	/	/	/	.	/
N#CCCn1cc(/C=C2\NC(=S)N(c3ccccc3)C2=O)c(-c2ccc(-c3ccccc3)cc2)n1	.	.	.	.	.	.
COc1ccc(-c2csc(Nc3ccccc3)[n+]2Cc2ccccc2)cc1	.	.	.	.	.	.
C/C(=N\NC(=O)c1nnn(-c2nonc2N)c1-c1ccc(Cl)c(Cl)c1)c1ccncc1	.	.	.	/	-87	.
COc1cc2c(cc1NC(=O)Cc1ccc(C)cc1)oc1ccccc12	.	.	.	.	.	1.1µM
O=[N+]([O-])c1ccc(N2CCN(c3ccccc3)CC2)nc1	.	.	.	/	.	.
NCCCCCCNc1nc2c(N)ncnc2n1[C@@H]1O[C@@H]2COP(=O)(O)O[C@H]2[C@H]1O	/	/	/	.	/	/
Brc1ccc2[nH]c3c(N4CCc5ccccc5C4)ncnc3c2c1	.	.	.	.	-76.7	.
CC(C)(C)c1ccc(C(=O)OCC(=O)Nc2sc3c(c2C#N)CCC3)cc1	.	.	.	.	.	5µM
COc1ccc2c(c1OC)C(Cc1ccccc1)N1CCc3cc4c(cc3C1=C2)OCO4 (stereo unspecified)	/	/	/	.	/	/
Cc1ccc(-n2c(Cl)c(Cl)nc(Cl)c2=O)cc1	.	?	.	.	-95.3	?
COc1cc(/C=N/Nc2nc(N3CCCC3)nc(N3CCCC3)n2)ccc1OCc1ccccc1F	.	.	.	.	-71	.
CC[C@H](C)[C@H](NC(=O)CNC(=O)[C@H](CCCNC(=N)N)NC(=O)[C@H](CO)NC(=O)[C@H](C)NC(=O)[C@H](Cc1ccc(O)cc1)NC(=O)[C@H](Cc1c[nH]c2ccccc12)NC(=O)[C@H](C)NC(=O)[C@@H]1CCCN1C(=O)[C@H](CC(N)=O)NC(=O)[C@@H](NC(=O)[C@H](CC(=O)O)NC(=O)[C@@H]1CCCN1C(=O)[C@@H](N)[C@@H](C)O)[C@@H](C)CC)C(=O)N[C@@H](CCCNC(=N)N)C(=O)N1CCC[C@H]1C(=O)N[C@H](C(=O)NCC(=O)N[C@@H](CCCNC(=N)N)C(=O)N[C@@H](Cc1ccccc1)C(N)=O)C(C)C	/	/	/	.	/	/
CC(C)CC(CSc1ccc(Br)cc1)N1CCN(C)CCC1=O (stereo unspecified)	/	/	/	.	/	/
Cc1ccc(-c2onc3ccc(C(=O)/C=C/N(C)C)cc23)cc1	.	?	.	/	.	3.5µM
O=C(COc1cc2oc(=O)c3c(c2cc1Cl)CCCC3)NCC1CCC(C(=O)O)CC1 (stereo unspecified)	.	.	.	/	.	7.1µM
O=C(c1ccccc1F)N1CCN(Cc2ccc3c(c2)OCO3)CC1	.	.	/	/	.	.
Cc1cc(C(=O)Nc2cccc3ccccc23)c(C)o1	.	.	.	/	.	7.94µM
O=C(CCS(=O)(=O)c1ccc(Br)cc1)NCc1ccc(F)cc1	.	.	.	/	-126.0	.
CC(=O)Oc1ccc(N2C(=O)C3C4C=CC(CO)(O4)C3C2=O)cc1 (stereo unspecified)	.	.	.	.	.	.
SMILES	PTAP TSG101 blk	MBNL1-CUG inh	TCR activator	CBFb RUNX1 block	TSHR antag	Integrin act MD
NC(=O)c1cccnc1Oc1ccc(Cl)cc1Cl	.	.	.	.	.	10µM
O=C(Nc1nnc(S(=O)(=O)N2CCCC2)s1)c1ccccc1F	.	.	.	/	-102.9	.
CC1(C)CC(=O)C2=C(C1)OC(N)=C(C#N)C21CCN(Cc2ccccc2)CC1	.	.	.	.	.	.
CN(C)/C=C/C(=O)c1ccc2noc(-c3ccc(F)cc3)c2c1	.	?	.	/	.	.
O=C1C[C@@H](O)[C@@H](O)[C@@H]2[C@H]3C(=O)N(c4ccc(F)cc4F)C(=O)[C@@H]3CC[C@@H]12	/	/	/	.[13.1 µM]	/	/
COc1ccc(/C=C/C(=O)N2CCOCC2)cc1OC	.	.	.	/	.	.
CCCN(C(=O)c1ccc(S(=O)(=O)N2CCCC2)cc1)C1CCS(=O)(=O)C1 (stereo unspecified)	.	/	.	/	.	5µM
COc1ccc(-c2cnc(-c3cccnc3)o2)cc1	/	/	/	.	/	/
Cc1cc(C(F)(F)F)c2sc(N)nc2n1	.	.	.	.	.	.
CCCOCC(C)OCC(C)O (stereo unspecified)	/	/	/	.	/	/
CC(OC(=O)c1cc(-c2cccnc2)nc2ccccc12)C(=O)Nc1ccc2ccccc2c1 (stereo unspecified)	.	/	.	.	.	1.1µM
CCn1nc(C)cc1-c1nnc(Sc2ncc([N+](=O)[O-])s2)n1C	.	?	.	/	-92	.
COC(=O)[C@H](Cc1ccccc1)NC(=O)[C@@]1(C)C[C@@H]1[C@@H](NC(=O)OCc1ccccc1)c1ccccc1	.	.	.	.[2.36 µM]	-82.2	.
CC(=O)c1cccc(NC(=O)C(=O)Nc2cccc3ccccc23)c1	.	.	.	.	.	8.91µM
Cc1ccc(S(=O)(=O)Nc2ccc(NS(=O)(=O)c3ccc(C)cc3)c3ncccc23)cc1	/	/	/	.	/	/
COc1cc2[nH]c(C(=O)Nc3ccc(F)cc3)cc2c(OC)c1OC	/	.	/	/	-78	/
O=C(O)CCn1cc(/C=C2/NC(=S)N(c3ccccc3)C2=O)c(-c2ccccc2)n1	.	?	.	.	.	20µM
CCC1CN(C(=O)NCc2ccccc2)c2ccccc2O1 (stereo unspecified)	.	.	.	/	-71.5	.
Cc1ccc(Nc2cc(C)nc3ccc(C)cc23)cc1	.	?	.	/	-95.7	?
